Bioassay records as filed in PubChem.
Shown are actives, neighbours in structure and some others; about 5.6% of the full set was active somewhere.
CtBP-E1A inh: qHTS Assay for Inhibitors of the CtBP/E1A Interaction. CtBP / adenovirus E1A interaction (AlphaScreen). AlphaScreen GST-E1A/His-CtBP binding, 1536-well; stronger effect = lower value. activity change, % (concentration not given with the values). 340,000 tested, 0.49% active; in the data active = activity change below about -65%; inconclusive = mostly about -30% to -63%
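Protein mix (5X: 125 nM each GST-E1A, His-CtBP) was incubated with pinned compound 2 h at 37 deg C in dark, in 50 mM Tris pH 8.0 buffer with 300 mM NaCl. Glutathione donor and nickel acceptor beads followed; AlphaScreen signal read after 1 h.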
Six1-Eya2 inh: qHTS Assay for Inhibitors of the Six1/Eya2 Interaction | Homeobox protein SIX1 (Homo sapiens) + Protein phosphatase EYA2 (Homo sapiens), … | AlphaScreen GST-Six1/His-Eya2 binding, biochemical; stronger effect = lower value | activity change, % (test concentration not listed) | 360,000 tested, 0.56% active | AID 651725, 2012; in the data active = activity change below about -65%; inconclusive = mostly about -30% to -63%
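GST-Six1 + His-Eya2 (5X stock: 250/500 nM); Tris pH 8.0, 300 mM NaCl, 0.05% BSA, 0.02% Tween 20; GSH donor/Ni acceptor beads; 1 h 37 °C dark; AlphaScreen readout.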
RORgamma inh: qHTS for inhibitors of ROR gamma transcriptional activity. Nuclear receptor ROR-gamma (Mus musculus), P51450. Drosophila S2 Gal4-RORgamma UAS-luciferase reporter, 20 h. Potency, µM (highest dose often 53.6 µM), most hits filed as inhibitors. 310,000 tested, 5.4% active; also: nearly all actives have a fitted effect of over 60% in size
Target sequence (P51450 whole entry, looked up, the tested form may be a part): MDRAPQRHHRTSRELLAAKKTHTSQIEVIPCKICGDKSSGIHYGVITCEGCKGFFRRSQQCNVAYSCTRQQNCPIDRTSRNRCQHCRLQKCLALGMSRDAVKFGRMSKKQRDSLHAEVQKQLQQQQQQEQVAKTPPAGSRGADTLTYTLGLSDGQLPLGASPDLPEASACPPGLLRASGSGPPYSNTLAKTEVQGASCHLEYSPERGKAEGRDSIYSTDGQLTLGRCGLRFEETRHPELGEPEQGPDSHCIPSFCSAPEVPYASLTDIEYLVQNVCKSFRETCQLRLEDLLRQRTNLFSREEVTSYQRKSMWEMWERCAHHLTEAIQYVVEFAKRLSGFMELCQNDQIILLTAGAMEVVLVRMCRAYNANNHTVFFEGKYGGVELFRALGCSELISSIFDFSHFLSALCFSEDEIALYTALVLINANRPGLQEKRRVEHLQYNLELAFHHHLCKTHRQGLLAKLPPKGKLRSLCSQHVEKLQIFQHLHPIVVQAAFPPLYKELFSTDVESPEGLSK
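Compounds are pin-transferred onto Drosophila Schneider cells expressing a copper-inducible Gal4–ROR gamma transactivation domain fusion. After 1 hr, copper sulfate is added to 700 uM final; luciferase is read 20 hr later.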
VP16 counter: VP16 counterscreen qHTS for inhibitors of ROR gamma transcriptional activity. Drosophila S2 Gal4-VP16 UAS-luciferase, luminescence, 20 h. Potency, µM (titrated, usually from 53.6 µM), actives largely listed as inhibitors. 310,000 tested, 3.5% active. AID 2546, 2010;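 also: Gal4-VP16 expression switched on by copper sulfate through the metallothionein promoter; nearly all actives have a fitted effect of over 50% in size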
PKM2 act: qHTS Assay for Activators of Human Muscle isoform 2 Pyruvate Kinase; Pyruvate kinase PKM (Homo sapiens), P14618; purified PKM2, Kinase-Glo ATP luminescence, activation; response scale: 0% is enzyme alone, no compound; Potency, µM (highest dose often 57.5 µM), most hits filed as activators; 260,000 tested, 0.34% active; AID 1631, 2009; also: nearly all actives have a fitted effect of over 55% in size
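hPK-M2, >95% pure; 0.1 mM ADP / 0.5 mM PEP final; imidazole pH7.2 buffer w/ 7 mM MgCl2, 50 mM KCl; 1 h RT; Kinase-Glo lum. Intermediate enzyme activity for dual inhibitor/activator qHTS.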
Each line names hits and unclear results; the compound was inactive in the other large screens; ! = a repeat was not active. Unless noted, calls follow the shape of the dose curve; as a rule, active = well fitted curve in the direction sought with a large enough effect; inconclusive = small, poorly fitted or top-dose-only effect, or another doubt; inactive = no such curve, though single readings can be large; an effect the other way counts as inactive or inconclusive.

COc1cc(/C=C2/C(=N)N3C=CSC3=NC2=O)ccc1OCCCOc1cc(C)ccc1C	RORgamma inh 10µM, VP16 counter 11µM
FC(F)Sc1ccc(NC(=S)NCC2CCCCC2)cc1	RORgamma inh 8.9µM, VP16 counter 10µM
COc1ccccc1/C=N\Nc1ccccc1[N+](=O)[O-]	none
CC(C)COC(=O)c1cccc2c1-c1ccccc1/C2=N\O	RORgamma inh inconclusive, VP16 counter 11µM
Nc1nc(-c2ccco2)c(-c2ccco2)s1	Six1-Eya2 inh inconclusive, PKM2 act 22µM
C[C@@H](c1ccccc1)N1C(=O)[C@@H]2[C@H]3C(=CC[C@H]2C1=O)C(=O)[C@H]1O[C@H]1[C@H]3O	RORgamma inh 3.55µM, VP16 counter inconclusive (no result: CtBP-E1A inh, Six1-Eya2 inh, PKM2 act)
COc1ccc([C@]23Cc4cc(C#N)ccc4C(O2)c2c(cc(-c4ccccc4)oc2=O)O3)cc1	none (no result: CtBP-E1A inh, Six1-Eya2 inh)
COc1cccc(N2CCN(C(=O)CCn3c(=S)[nH]c4cc5c(cc4c3=O)OCO5)CC2)c1	none (no result: CtBP-E1A inh, Six1-Eya2 inh)
COc1cccc([C@@H]2Oc3ccc(OC)cc3C(=O)[C@H]2OC(=O)Nc2ccc(OC(F)F)cc2)c1	none (no result: CtBP-E1A inh, Six1-Eya2 inh, PKM2 act)
CC(C)n1cc(CN2CCN(C)C(CCO)C2)c2ccccc21 (stereo not drawn)	none (no result: CtBP-E1A inh)
CC(c1nc2ccccc2n1Cc1ccccc1)N1CCCCC1 (stereo not drawn)	RORgamma inh 14µM, VP16 counter inconclusive (no result: PKM2 act)
c1ccc(N/N=C(\Cc2nc3ccccc3[nH]2)c2ccccc2)cc1	VP16 counter inconclusive
OCC1CCCN(C(=S)Nc2ccc(Nc3ccccc3)cc2)C1 (stereo not drawn)	CtBP-E1A inh inconclusive, RORgamma inh 7.08µM, VP16 counter 7.94µM
COc1ccc(NC(=O)C2CC(=O)N/C(=N/N=C/c3ccccc3)S2)cc1 (stereo not drawn)	none
CCOC(=O)CNC(=O)N(CCOC)CC1CCCN(C2Cc3ccccc3C2)C1 (stereo not drawn)	none
COc1ccc(/C(O)=C2/C(=O)C(=O)N(c3ncccn3)C2c2ccc(C(C)(C)C)cc2)cc1 (stereo not drawn)	none (no result: CtBP-E1A inh, Six1-Eya2 inh)
Cc1cccc2sc(NNC(=O)C3=COCCO3)nc12	RORgamma inh 2.24µM, VP16 counter 12.6µM
Cc1cc(C)n(Cc2n[nH]c(=S)n2Cc2ccccc2)n1	RORgamma inh 11µM, VP16 counter inconclusive
CC[C@](C)(O)c1cc2ccccc2c(=O)o1	none (no result: RORgamma inh, VP16 counter, PKM2 act)
CCC(C)C(=O)Nn1c(C2CC2)nc2cc(OC)c(OC)cc2c1=O (stereo not drawn)	none
CN1CCN(C(=S)c2cn(CCOc3ccccc3)c3ccccc23)CC1	RORgamma inh 11µM, VP16 counter inconclusive (no result: CtBP-E1A inh)
CC(C)CC(=O)NC(=S)Nc1cc(C(F)(F)F)ccc1N1CCOCC1	RORgamma inh 7.9µM, VP16 counter 7.1µM
CN1CCN(c2ccc(Nc3c4ccccc4nc4ccccc34)cc2)CC1	VP16 counter 10µM (no result: CtBP-E1A inh, Six1-Eya2 inh, PKM2 act)
O=C(CN1C(=O)NC2(CCCCCCC2)C1=O)Nc1cccc(Br)c1	none (no result: RORgamma inh, VP16 counter, PKM2 act)
COc1ccc(Cc2nc3ccc(C(=O)N(C)C(C)c4ccon4)cc3o2)cc1 (stereo not drawn)	RORgamma inh inconclusive
COC(=O)c1nn(C23CC4CC(CC(C4)C2)C3)c2c1C(=O)N(c1ccc(Br)cc1)C2=O	VP16 counter 5.6µM
CCCN(CCC)CCCNC(=S)Nc1ccc2nc(N3CCCC3)cc(C)c2c1	none (no result: CtBP-E1A inh)
CC(=O)NC(=S)Nc1ccccc1C(=O)NC1CCCCC1	none
Cc1nn(CCC(=O)N2CCN(S(=O)(=O)c3ccccc3)CC2)c(C)c1C	PKM2 act 11µM
CCCCC1(Cc2cccc([N+](=O)[O-])c2)C(=O)N(c2ccccc2)N(c2ccccc2)C1=O	RORgamma inh 18µM, VP16 counter inconclusive
COc1cc(CC(=O)OCC(=O)Nc2ccc(S(=O)(=O)N3CCCC3)cc2)cc(OC)c1OC	PKM2 act 20µM
COc1ccc(NC(=O)NNC(=O)C(C)Oc2ccc(C(C)C)cc2)c(OC)c1 (stereo not drawn)	RORgamma inh 20µM, VP16 counter inconclusive
Cc1ccc(Cl)cc1N1C(=O)CC(Sc2ncccn2)C1=O (stereo not drawn)	RORgamma inh 20µM, VP16 counter inconclusive (no result: CtBP-E1A inh)
COCc1cc(=O)n2[nH]c(C)c(-c3ccc(Cl)cc3)c2n1	none (no result: RORgamma inh, VP16 counter, PKM2 act)
CC[C@H](C)[C@H](NC(=O)[C@H](Cc1cnc[nH]1)NC(=O)[C@@H](NC(=O)[C@H](CCCNC(=N)N)NC(=O)[C@H](CCCCN)NC(=O)[C@H](CCCNC(=N)N)NC(=O)[C@H](CCCCN)NC(=O)[C@@H](N)CC(N)=O)[C@@H](C)CC)C(=O)NCC(=O)N1CCC[C@H]1C(=O)NCC(=O)N[C@@H](CCCNC(=N)N)C(=O)N[C@@H](C)C(=O)N[C@@H](Cc1ccccc1)C(=O)N[C@@H](Cc1ccc(O)cc1)C(=O)N[C@H](C(=O)N[C@H](C(=O)N[C@@H](CCCCN)C(=O)N[C@@H](CC(N)=O)C(=O)N[C@H](C(=O)N[C@H](C(=O)NCC(=O)N[C@H](C(=O)N[C@H](C(=O)N[C@@H](CS)C(=O)O)[C@@H](C)CC)[C@@H](C)O)[C@@H](C)CC)[C@@H](C)CC)[C@@H](C)O)[C@@H](C)O	none (no result: CtBP-E1A inh, Six1-Eya2 inh, PKM2 act)
CCN(CC)S(=O)(=O)c1cccc(NC(=O)c2ccc(-n3nc(C)cc3C)cc2)c1	CtBP-E1A inh -70, RORgamma inh inconclusive
